# Screens from PubChem BioAssay.
# Shown are actives, neighbours in structure and some others; about 2.7% of the full set was active somewhere.
# TMEM16A act: activates or potentiates the mouse TMEM16A chloride channel; Q8BHY3; HEK293 TMEM16A/YFP-H148Q/I152L, iodide quench fluorescence; stronger effect = lower value; B-score at 10 µM; 0.3% of 340,000 active;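 active means fluorescence-ratio B-score plate-corrected deviation score at least 3 library SD below zero, with starting fluorescence score within 5 deviations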;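 further: channel opened by trigger with iodide after compound preincubation; score built on the fluorescence ratio of max minus min over baseline; more negative score means more quench and so TMEM16A activation or potentiation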
# PP5 inh: PP5 (human) phosphatase inhibition; P53041; purified PP5c, OMFP substrate fluorescence; inhibition, % at 6.7 µM; 0.18% of 320,000 active; AID 1987;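 active means inhibition above the campaign's mean inhibition across all tested compounds plus 3 SD, cut at about 9.5% in these data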;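 further: 0% = DMSO only and 100% = 100 µM cantharidin control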
# Target sequence (P53041 whole entry, looked up): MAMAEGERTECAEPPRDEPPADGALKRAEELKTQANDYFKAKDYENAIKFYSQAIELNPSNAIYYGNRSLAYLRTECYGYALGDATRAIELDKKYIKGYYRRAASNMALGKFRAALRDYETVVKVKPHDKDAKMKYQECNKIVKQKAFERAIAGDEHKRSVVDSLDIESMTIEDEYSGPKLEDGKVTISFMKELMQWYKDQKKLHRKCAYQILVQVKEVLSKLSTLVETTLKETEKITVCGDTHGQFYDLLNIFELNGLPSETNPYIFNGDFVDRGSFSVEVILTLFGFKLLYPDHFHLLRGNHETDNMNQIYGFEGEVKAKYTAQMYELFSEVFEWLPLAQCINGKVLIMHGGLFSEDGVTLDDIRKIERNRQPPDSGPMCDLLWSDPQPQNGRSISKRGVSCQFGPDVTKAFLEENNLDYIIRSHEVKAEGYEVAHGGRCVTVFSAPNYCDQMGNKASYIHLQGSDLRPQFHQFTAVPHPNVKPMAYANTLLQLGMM
# DNA FID counter: fluorescent intercalator displacement, NS3 helicase counter-screen | DNA fluorescent intercalator displacement, fluorescence | inhibition, % at 7.9 µM | 0.17% of 290,000 active | AID 1845; in the data active means inhibition above about 37%;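 further: 0% = vehicle and 100% = reference compound; higher means more ethidium bromide displaced from hairpin DNA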
# PREPL inh: inhibitors of human prolyl oligopeptidase-like enzyme PREPL | recombinant PREPL, fluorescence polarization activity-based probe | 0.68% of 320,000 active | AID 2751 | inhibition, % at 5.96 µM; in the data active means inhibition above about 43%;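 further: 0% = enzyme with DMSO and 100% = wells lacking enzyme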
# TMEM16A inh: inhibitors of mouse TMEM16A calcium-activated chloride channel; Q8BHY3; HEK293 TMEM16A/YFP iodide influx fluorescence, ionomycin; normalized B-score (activity score, 25-100; higher = stronger inhibition) at 10 µM; 1.2% of 310,000 active;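 active means ratio plate-corrected score three or more library SD toward inhibition, starting fluorescence score within five deviations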;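 further: score derived from kinetic fluorescence span divided by baseline fluorescence per well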
# PP1 counter: blocks human PP1-alpha phosphatase, a PP5 counter-screen | P62136 | purified PP1alpha, OMFP fluorescence | inhibition, % at 6.7 µM | 0.9% of 320,000 active | AID 2235;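 active means inhibition above the mean inhibition of all tested compounds plus 3 SD, computed separately for each screening campaign, cut at about 15% in these data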
# Starred values were filed as active, the others as inactive; i = inactive; nt = no result shown.
SMILES,TMEM16A act,PP5 inh,DNA FID counter,PREPL inh,TMEM16A inh,PP1 counter
CSc1ncccc1C(=O)OCC(=O)c1ccccc1,i,0,-9,10,i,-1
Cc1cc(N2C(=O)C(O)=C(C(=O)c3ccc(C)o3)C2c2cccs2)no1 (stereo unspecified),i,-1,-4,-5,i,6
COc1cc2c(-c3ccccc3)c(C)oc2cc1/C=N/NC(N)=S,i,2,nt,1,i,-2
COC(=O)C(Cc1ccccc1)NC(=O)c1ccc(NS(=O)(=O)c2ccc3[nH]c(=O)[nH]c3c2)cc1 (stereo unspecified),i,0,nt,12,nt,0
CC(C)N=c1scc(-c2ccco2)n1/N=C/c1ccc(O)c(O)c1,i,0,-8,10,100*,-1
Cc1nnc(N2C(=O)C(O)=C(C(=O)c3ccco3)C2c2cccc([N+](=O)[O-])c2)s1 (stereo unspecified),i,-2,-33,1,i,-1
O=C(c1cc2c(s1)CCCC2)n1cccn1,i,-1,-1,68*,i,1
NC(=O)c1cc(S(=O)(=O)NCc2ccc(F)cc2)cs1,-14*,2,-5,11,i,-4
COc1ccc(S(=O)(=O)N2CCSCC2)cc1C(N)=O,i,2,1,-2,i,0
Cc1cc(NC(=O)Cn2c(=O)oc3ccccc32)no1,i,2,nt,4,nt,-6
O=C1N=NC(=O)N1c1ccccc1,i,0,-8,6,i,-1
O=C(C1=C(O)C(=O)N(CCN2CCOCC2)C1c1cccc(Br)c1)c1cc2ccccc2o1 (stereo unspecified),i,1,-46,16,i,19*
CNC[C@H](CC1CCCCC1)NC[C@H](Cc1ccccc1)NCCC12CC3CC(CC(C3)C1)C2,i,7,28,5,100*,21*
Cc1nnc(NC(=O)c2ccc(S(=O)(=O)N3CCCCCC3)cc2)o1,i,1,-21,3,i,17*
CCOC(=O)CSc1ncc(OC)c(Sc2ccc(OC)cc2)n1,i,3,-18,15,i,0
Cc1ccc(S(=O)(=O)N2[C@@H](c3ccccc3)C(C(=O)O)=CC[C@H]2c2ccc(Cl)c(Cl)c2)cc1,i,6,nt,-2,100*,14
COc1ccc(-c2cc(C(F)(F)F)nc(SCC(=O)Nc3cc(C)on3)n2)cc1OC,i,3,-3,7,i,1
CCOC(=O)CNC(=O)Cn1cnc2c(cnn2-c2ccc(C)cc2)c1=O,i,-1,-2,10,i,0
O=C(O)C(c1ccccc1)C1CCCCC1O (stereo unspecified),i,nt,nt,nt,nt,nt
COc1cccc(C2C(C(=O)OC(C)C)=C(C)N=c3s/c(=C\c4ccc(C(=O)O)cc4)c(=O)n32)c1 (stereo unspecified),-4.8*,4,11,4,i,11
O=C(O)c1ccc(Cl)cc1Nc1nc2cc(Cl)ccc2o1,i,6,15,9,25*,8
C#CCOCCOCCOCCNc1nc(N2CCN(C(=O)CCCCCCCCCCNC(=O)[C@H](CCCCN)n3cc(C)nn3)CC2)nc(N2CCN(C(=O)CCCCCCCCCCNC(=O)[C@@H]([C@H](C)O)n3cc(C)nn3)CC2)n1,i,1,nt,36,i,7
COc1ccc(-c2c[n+](CC(=O)c3ccccc3)c3n2CCCCC3)cc1,i,1,4,22,i,-2
CCOc1ccc(/C(O)=C2/C(=O)C(=O)N(c3ccccn3)C2c2ccc(C)cc2)c(C)c1 (stereo unspecified),nt,1,-44,-4,i,17*
COC(=O)c1ccc(NC(=S)NCCc2ccccc2)cc1,i,3,-10,-5,i,-2
COc1ccc(C(CNC(=O)COc2cc(C)ccc2Cl)N2CCCCC2)cc1 (stereo unspecified),i,-1,nt,10,i,-1
C#CCOCCOCCOCCNc1nc(N2CCN(C(=O)[C@H]([C@@H](C)CC)n3cc([C@@H](N)Cc4ccc(O)cc4)nn3)CC2)nc(N2CCN(C(=O)[C@H](CCCCN)n3cc([C@@H](N)CC(C)C)nn3)CC2)n1,nt,2,45*,22,i,0
Cc1ccc(NC(=S)NC(=O)c2ccc(F)cc2)cc1S(=O)(=O)Nc1cccc(Cl)c1,i,2,0,-11,i,-1
CCc1ccc(NC(=O)C(C)OC(=O)C2CCN(c3ccc(C(F)(F)F)cn3)CC2)cc1 (stereo unspecified),i,1,nt,-3,i,5
O=[N+]([O-])c1ccc(S(=O)(=O)NCCS(=O)(=O)N2CCN(c3ccccc3)CC2)cc1,-29*,0,0,2,i,1
